Screens (PubChem)
SIRT5 block = SIRT5 desuccinylase inhibitors, primary screen, biochemical, fluorescence imaging, single point, set 5 | NAD-dependent protein deacylase sirtuin-5, mitochondrial (Homo sapiens), Q9NXA8 | Purified SirT5, succinyl-peptide AMC, trypsin-coupled fluorescence | inhibition, % at 15 µM | actives 1.1% (n = 330,000) | AID 652115, 2013; in the data active = inhibition above about 15%; inconclusive = no clear call, values can overlap the other calls
Rtt109 Vps75 = inhibitors of C. albicans Rtt109/Vps75 HAT, primary screen, biochemical, ThioGlo CoA-SH fluorescence, plate reader. purified Rtt109/Vps75, 4 h. inhibition, % at 34.9 µM. actives 0.16% (n = 330,000);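 active = inhibition of at least 50% in every replicate; inconclusive = best replicate reaches 50% inhibition but some replicates fall short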
PDI inh = inhibitors of human PDI, primary screen, biochemical, turbidity, single point, plate reader. PDI insulin aggregation turbidity, A650, 90 min. inhibition, % at 10 µM. Protein disulfide-isomerase (Homo sapiens), P07237. actives 0.052% (n = 350,000);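 active = mean inhibition across replicates of 30% or more, whatever share of single replicates reach that level; inconclusive = mean inhibition below 30% while every single replicate reaches 30%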
ERp5 inh = inhibitors of ERp5-driven insulin aggregation, primary screen, biochemical, turbidity, absorbance 650 nm, single point | inhibition, % at 9.99 µM | Protein disulfide-isomerase A6 (Homo sapiens), Q15084 | actives 0.05% (n = 350,000) | 90 min;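 active = mean replicate inhibition above about 25%, with every replicate also reaching it, limit read from the data, passing the limit was not always enough; inconclusive = only one of those two criteria met; inactive = neither criterion met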
Target sequence (Q15084 whole entry, looked up): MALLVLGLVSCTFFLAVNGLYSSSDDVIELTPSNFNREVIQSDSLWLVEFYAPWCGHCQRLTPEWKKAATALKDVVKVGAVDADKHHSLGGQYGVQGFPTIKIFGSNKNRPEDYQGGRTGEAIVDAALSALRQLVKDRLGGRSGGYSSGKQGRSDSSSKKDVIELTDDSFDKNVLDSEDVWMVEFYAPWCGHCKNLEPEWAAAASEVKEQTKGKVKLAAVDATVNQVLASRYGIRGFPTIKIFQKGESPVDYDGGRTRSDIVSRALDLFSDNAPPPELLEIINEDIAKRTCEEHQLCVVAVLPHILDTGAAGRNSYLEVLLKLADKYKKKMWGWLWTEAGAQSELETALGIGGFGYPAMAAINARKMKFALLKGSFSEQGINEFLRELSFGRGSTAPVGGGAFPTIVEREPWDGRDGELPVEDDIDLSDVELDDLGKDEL
DENV2 CPE rescue = inhibitors of DENV2 cytopathic effect, primary screen, cell-based, plate reader, single concentration. DENV2-infected cells, cytopathic effect rescue. CPE inhibition, % at 9.99 µM. actives 1.7% (n = 350,000); in the data active = CPE inhibition above about 20%, passing the limit was not always enough; inconclusive = no clear call, values can overlap the other calls; tested in BHK-21 cells;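 note: 0% = median of neutral control wells and 100% = median of positive control wells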
* marks the source's active call; other numbers are inactive results; ? = inconclusive; / = no result given. Most compounds without a hit are left out; they make up all but 2.3% or so of the library.

SMILES	SIRT5 block	Rtt109 Vps75	PDI inh	ERp5 inh	DENV2 CPE rescue
C[C@H]1CCCCO[C@@H](CN(C)C(=O)NC2CCCCC2)[C@@H](C)CN([C@@H](C)CO)C(=O)c2cc(NS(=O)(=O)c3ccccc3)ccc2O1	0	/	/	-6	30*
C[C@@H]1CN([C@@H](C)CO)C(=O)c2cc(NS(C)(=O)=O)ccc2O[C@@H](C)CCCCO[C@H]1CN(C)S(=O)(=O)c1ccc(F)cc1	2	/	/	0	67*
COc1ccc(CNC(=O)CN2C(=O)C3C4C=CC(C4)C3C2=O)cc1 (configuration not stated)	109*	/	2	0	2
N#C[C@H]1[C@H](c2ccccc2-c2ccccc2)[C@@H](CO)N1C(=O)Cc1cccnc1	-1	/	/	8	35*
C[C@]12CC[C@@H]3c4ccc(O)cc4C(=O)C[C@H]3[C@@H]1CC[C@@H]2O	1	-2	39*	4	?
Cc1ccc(C(=O)Nc2ccc(N3CCN(C)CC3)cc2)cc1C	-1	-8	-1	1	27*
COc1ccccc1NC(=O)N1CC(=O)N2[C@H](C1)[C@@H](c1ccc(C#Cc3ccc(F)cc3)cc1)[C@@H]2CO	4	/	/	-3	69*
C[C@@H]1CN([C@@H](C)CO)C(=O)Cc2cc(NC(=O)Nc3cccc4ccccc34)ccc2O[C@H]1CN(C)C(=O)Nc1ccc2c(c1)OCO2	2	/	/	-11	-8
CC1c2ccccc2N(S(=O)(=O)c2ccccc2)C1C (configuration not stated)	/	-2	2	5	5
C[C@H]1CCCCO[C@@H](CN(C)C(=O)CCCN(C)C)[C@@H](C)CN([C@@H](C)CO)C(=O)c2cc(NC(=O)Cc3ccccc3)ccc2O1	0	/	/	-7	-2
C[C@@H]1CCCCO[C@H](CN(C)CC2CC2)[C@H](C)CN([C@H](C)CO)C(=O)c2cc(NS(=O)(=O)c3ccc(F)cc3)ccc2O1	1	/	/	-2	29*
CNC[C@@H]1Oc2ccc(NS(=O)(=O)c3ccc(Cl)cc3)cc2C(=O)N([C@@H](C)CO)C[C@@H]1C	-2	/	/	-4	8
COc1ccc(CN(C)C[C@H]2Oc3c(NC(=O)c4nc5ccccc5s4)cccc3C(=O)N([C@@H](C)CO)C[C@@H]2C)cc1	8	/	/	3	-1
Cc1ccc(C(=O)Nc2ccc(N3CCN(S(C)(=O)=O)CC3)cc2)cc1C	3	-4	-5	0	4
CCN1[C@@H]2c3ccc(-c4cccc(F)c4)c(=O)n3C[C@@H]2[C@@H](CO)[C@@H]1C(=O)N[C@@H](C)c1ccccc1	-10	/	/	4	5
CCCCCNCc1ccc(OCc2ccc(Cl)nc2)c(OC)c1	/	-7	-1	3	31*
COc1ccc(Cl)cc1NC(=O)C1COc2ccccc2O1 (configuration not stated)	-2	-7	-8	3	-5
CN(C)CCCN1C(=O)[C@@]2(Cc3ccccc31)c1ccccc1C(=O)N(Cc1ccccc1C(F)(F)F)[C@H]2c1ccc(CO)cc1	-1	/	/	0	-2
C[C@@H]1CCCCO[C@H](CN(C)S(=O)(=O)c2cccs2)[C@H](C)CN([C@H](C)CO)C(=O)c2cc(NS(=O)(=O)c3ccccc3)ccc2O1	3	/	/	-3	-4
C[C@@H]1CCCCO[C@H](CN(C)C(=O)NC2CCCCC2)[C@@H](C)CN([C@@H](C)CO)C(=O)c2cc(NS(=O)(=O)c3ccccc3)ccc2O1	1	/	/	-2	-13
COc1ccc(Nc2cc(C)c3cc([N+](=O)[O-])ccc3n2)cc1	-5	-2	2	4	28*
CCN(c1ccccc1)S(=O)(=O)c1nnc(NC(=O)C(C)(C)C)s1	30*	4	9	-1	?
CSc1ccccc1OCc1cc(C(=O)N(C)C2CCCc3ccccc32)no1 (configuration not stated)	20*	5	-3	0	8
COc1cccc(NC(=O)CN(C)C(=O)CC2CCCC2)c1	-5	1	-4	20	-9
Cc1noc(C)c1NC(=O)Nc1ccc2c(c1)C(=O)N([C@H](C)CO)C[C@@H](C)[C@H](CN(C)C(=O)Nc1ccc(F)cc1)OCCCC[C@@H](C)O2	1	/	/	-1	4
SMILES	SIRT5 block	Rtt109 Vps75	PDI inh	ERp5 inh	DENV2 CPE rescue
O=C(COC(=O)Cc1ccccc1[N+](=O)[O-])Nc1nnc(-c2ccccc2)o1	-7	56*	-2	-2	7
Cc1ccc(C(=O)N2CCOCC2)cc1Cl	/	-7	4	/	/
COc1ccc(-c2ccc3c(c2)[C@H]2[C@H](CCN2C(=O)Cc2cccnc2)[C@@H](CO)N3C)cc1	1	/	/	4	?
CCCNC(=O)N[C@@H]1C=C[C@H](CC(=O)N2CCN(C)CC2)O[C@@H]1CO	1	/	/	1	-7
CCc1ccccc1Nc1nc(N)nc(CSCC(=O)Nc2ccc(C)c(C)c2)n1	16*	19	-10	0	2
C[C@H]1CN([C@@H](C)CO)C(=O)c2cc(-c3cccnc3)cnc2O[C@H]1CN(C)C(=O)C1CCC1	-3	/	/	-2	24*
COc1ccc(CNC(=O)C[C@H]2C[C@H]3c4cc(NS(C)(=O)=O)ccc4O[C@H]3[C@H](CO)O2)cc1	-1	/	/	-9	-2
O=C(/C=C/c1ccco1)NC(=S)Nc1ccc(C(=O)O)cc1	22*	-3	9	-1	1
CCCC(=O)Nc1ccc(C(=O)NNC(=S)NC(=O)c2cccs2)cc1	/	60*	7	/	/
COc1ccc2c3c(n(C)c2c1)[C@@H](CO)NCC31CN(C(=O)Nc2ccccc2F)C1	1	/	/	0	-11
C[C@H]1CCCCO[C@@H](CN(C)Cc2ccccc2)[C@@H](C)CN([C@@H](C)CO)C(=O)c2cc(NC(=O)c3ccccc3)ccc2O1	/	/	/	/	11
CCO[C@H]1OC(C(=O)NC2CC2)=C[C@@H](C2CCCCC2)[C@@H]1CCCO	-4	3	8	-4	23*
CC(=O)N1CCCCN2[C@H](CO)[C@@H](c3ccc(C#Cc4ccccc4F)cc3)[C@H]2C1	4	/	/	-3	24*
CCOC(=O)C1=CN2CCC[C@H]2CC1=O	/	-1	-1	0	63*
CN1CCN(C(=O)C[C@@H]2CC[C@H]3[C@@H](COC[C@H](O)CN3CC3CCCC3)O2)CC1	-2	/	/	1	-11
CCC(C(=O)N1CCOCC1)n1nc(C)c2sc3ccccc3c2c1=O (configuration not stated)	30*	-2	1	9	8
COC(=O)c1cc(C(=O)OC)[nH]n1	16*	-14	0	-8	6
N#C[C@H]1[C@@H](c2ccc(C3=CCCCC3)cc2)[C@@H](CO)N1C(=O)C1CCOCC1	-5	/	/	3	-7
